# From paper PMC7862700, “An all-to-all approach to the identification of sequence-specific readers for epigenetic DNA modifications on cytosine”
# Assays:
# Test in all cases: DAPPL (digital affinity profiling via proximity ligation, sequencing); 10 mM Tris-HCl pH 7.5, 50 mM NaCl, 1 mM DTT, 4% glycerol, room temperature, 30 min; GST-TFs on glutathione beads, 16-mer random dsDNA library, 0.1% formaldehyde crosslink after washing; high values mean tight binding
# FLI1 = target: T1, FLI1 (Homo sapiens, UniProt Q01543 1-452); details: protein: recombinant; tags: N-terminal GST; dsDNA, one strand shown
# T1 sequence: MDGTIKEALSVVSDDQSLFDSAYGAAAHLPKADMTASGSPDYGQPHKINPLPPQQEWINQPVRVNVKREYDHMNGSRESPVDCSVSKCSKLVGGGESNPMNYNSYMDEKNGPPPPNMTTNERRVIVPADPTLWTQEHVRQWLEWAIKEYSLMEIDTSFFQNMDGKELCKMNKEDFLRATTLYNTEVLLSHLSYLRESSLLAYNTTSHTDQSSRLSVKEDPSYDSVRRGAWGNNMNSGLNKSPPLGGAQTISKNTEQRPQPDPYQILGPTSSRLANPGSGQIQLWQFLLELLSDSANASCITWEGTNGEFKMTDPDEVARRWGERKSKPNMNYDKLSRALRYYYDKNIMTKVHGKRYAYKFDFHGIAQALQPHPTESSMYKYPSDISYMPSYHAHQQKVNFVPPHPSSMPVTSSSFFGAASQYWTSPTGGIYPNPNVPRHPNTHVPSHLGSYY
# How it was run: (§1)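 Beads coated with glutathione captured GST-fused human transcription factors that had been expressed in yeast, and the factors were then given DNA barcodes and pooled with a tag-only sample. The pools were incubated with 200 nmole of a random double-stranded 16-mer DNA library in Tris/NaCl/DTT/glycerol buffer for 30 min at room temperature, washed, crosslinked with 0.1% formaldehyde and proximity-ligated with BsaI/T4 ligase at 37 °C for 1 h. PCR amplification and Illumina NextSeq500 sequencing came last. Binding signal is each hexamer's read frequency for a factor divided by its frequency for the tag-only sample.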
# ELK1 = target: T2, ELK1 (Homo sapiens, UniProt P19419 1-428); details: protein: recombinant; tags: N-terminal GST; dsDNA, one strand shown
# T2 sequence: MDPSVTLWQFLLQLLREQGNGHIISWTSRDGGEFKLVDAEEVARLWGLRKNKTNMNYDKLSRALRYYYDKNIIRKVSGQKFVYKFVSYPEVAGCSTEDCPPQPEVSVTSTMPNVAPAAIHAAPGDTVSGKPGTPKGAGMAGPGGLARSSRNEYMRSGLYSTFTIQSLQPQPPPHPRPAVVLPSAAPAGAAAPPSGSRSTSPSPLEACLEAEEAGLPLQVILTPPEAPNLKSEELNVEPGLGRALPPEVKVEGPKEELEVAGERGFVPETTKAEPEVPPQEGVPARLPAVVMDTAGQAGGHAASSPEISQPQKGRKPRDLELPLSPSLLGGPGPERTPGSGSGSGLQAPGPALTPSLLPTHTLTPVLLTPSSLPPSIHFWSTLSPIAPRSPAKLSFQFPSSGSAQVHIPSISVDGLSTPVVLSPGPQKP
# How it was run: as §1
# GABPA = target: T3, GABPA (Homo sapiens, UniProt Q06546 1-454); details: protein: recombinant; tags: N-terminal GST; dsDNA, one strand shown
# T3 sequence: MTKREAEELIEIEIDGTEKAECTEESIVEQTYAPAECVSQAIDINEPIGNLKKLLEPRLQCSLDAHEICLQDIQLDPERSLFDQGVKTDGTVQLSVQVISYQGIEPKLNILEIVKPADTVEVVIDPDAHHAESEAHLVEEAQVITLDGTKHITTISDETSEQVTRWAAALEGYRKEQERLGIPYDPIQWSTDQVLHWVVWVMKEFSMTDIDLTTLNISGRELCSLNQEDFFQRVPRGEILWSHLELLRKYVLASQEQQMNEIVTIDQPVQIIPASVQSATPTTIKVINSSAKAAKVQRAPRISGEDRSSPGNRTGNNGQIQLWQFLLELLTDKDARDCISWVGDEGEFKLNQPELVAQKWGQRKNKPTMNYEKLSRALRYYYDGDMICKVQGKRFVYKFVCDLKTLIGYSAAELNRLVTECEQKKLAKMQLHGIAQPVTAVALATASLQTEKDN
# How it was run: as §1
# ERG = target: T4, ERG (Homo sapiens, UniProt P11308 1-479); details: protein: recombinant; tags: N-terminal GST; dsDNA, one strand shown
# T4 sequence: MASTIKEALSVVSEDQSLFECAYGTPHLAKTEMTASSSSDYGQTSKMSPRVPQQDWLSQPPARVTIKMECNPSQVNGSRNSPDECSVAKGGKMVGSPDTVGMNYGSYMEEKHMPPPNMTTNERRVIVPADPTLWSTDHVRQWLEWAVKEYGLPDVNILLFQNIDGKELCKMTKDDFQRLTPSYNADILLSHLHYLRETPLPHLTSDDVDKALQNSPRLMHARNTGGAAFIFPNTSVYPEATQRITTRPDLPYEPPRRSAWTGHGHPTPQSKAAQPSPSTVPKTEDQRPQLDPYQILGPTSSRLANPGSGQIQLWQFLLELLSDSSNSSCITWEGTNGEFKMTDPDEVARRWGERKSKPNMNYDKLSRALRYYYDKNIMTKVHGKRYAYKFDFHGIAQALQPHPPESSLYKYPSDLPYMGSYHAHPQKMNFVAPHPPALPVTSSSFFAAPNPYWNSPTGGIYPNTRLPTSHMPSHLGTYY
# How it was run: as §1
# ELF1 = ELF1 (Homo sapiens, UniProt P32519 1-619); details: protein: recombinant; tags: N-terminal GST; dsDNA, one strand shown
# Chain of ELF1 (P32519 whole entry): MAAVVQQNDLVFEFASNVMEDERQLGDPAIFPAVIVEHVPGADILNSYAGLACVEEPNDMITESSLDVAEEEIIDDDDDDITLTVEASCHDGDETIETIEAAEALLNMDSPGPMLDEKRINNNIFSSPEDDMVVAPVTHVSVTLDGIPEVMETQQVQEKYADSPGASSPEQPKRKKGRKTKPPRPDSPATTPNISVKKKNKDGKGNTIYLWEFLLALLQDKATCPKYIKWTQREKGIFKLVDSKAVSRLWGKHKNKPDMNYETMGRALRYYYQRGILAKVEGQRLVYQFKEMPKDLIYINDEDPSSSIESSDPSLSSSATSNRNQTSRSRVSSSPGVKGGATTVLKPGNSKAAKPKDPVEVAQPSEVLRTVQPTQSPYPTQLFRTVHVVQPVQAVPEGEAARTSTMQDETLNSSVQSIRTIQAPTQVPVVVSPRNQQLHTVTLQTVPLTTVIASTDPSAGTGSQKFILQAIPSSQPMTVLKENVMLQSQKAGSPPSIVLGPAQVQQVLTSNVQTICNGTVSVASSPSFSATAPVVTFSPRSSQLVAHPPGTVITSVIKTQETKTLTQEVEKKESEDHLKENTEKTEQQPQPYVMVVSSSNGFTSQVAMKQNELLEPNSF
# How it was run: as §1
# EHF = target: T5, EHF (Homo sapiens, UniProt Q9NZC4 1-300); details: protein: recombinant; tags: N-terminal GST; dsDNA, one strand shown
# T5 sequence: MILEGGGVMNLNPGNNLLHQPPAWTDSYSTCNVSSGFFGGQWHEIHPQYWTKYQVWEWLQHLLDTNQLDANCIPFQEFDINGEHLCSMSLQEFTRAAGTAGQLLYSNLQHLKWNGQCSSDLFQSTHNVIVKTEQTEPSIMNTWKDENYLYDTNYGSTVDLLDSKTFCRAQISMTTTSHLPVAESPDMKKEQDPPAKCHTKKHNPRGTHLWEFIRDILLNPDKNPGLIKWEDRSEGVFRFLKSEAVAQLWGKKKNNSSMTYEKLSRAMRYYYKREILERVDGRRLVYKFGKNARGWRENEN
# How it was run: as §1
# SPI1 = SPI1 (Homo sapiens, UniProt P17947 1-270); details: protein: recombinant; tags: N-terminal GST; dsDNA, one strand shown
# How it was run: as §1
# SPIB = SPIB (Homo sapiens, UniProt Q01892 1-262); details: protein: recombinant; tags: N-terminal GST; dsDNA, one strand shown
# Chain of SPIB (Q01892 whole entry): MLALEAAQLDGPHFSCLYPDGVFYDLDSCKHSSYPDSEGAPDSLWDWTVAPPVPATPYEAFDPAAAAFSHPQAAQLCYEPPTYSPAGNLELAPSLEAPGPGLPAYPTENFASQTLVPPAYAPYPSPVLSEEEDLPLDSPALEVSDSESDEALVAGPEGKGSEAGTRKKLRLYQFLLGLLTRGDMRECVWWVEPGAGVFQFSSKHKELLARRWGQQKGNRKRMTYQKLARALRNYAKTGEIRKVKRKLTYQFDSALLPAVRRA
# How it was run: as §1
# ELK3 = target: T6, ELK3 (Homo sapiens, UniProt P41970 1-407); details: protein: recombinant; tags: N-terminal GST; dsDNA, one strand shown
# T6 sequence: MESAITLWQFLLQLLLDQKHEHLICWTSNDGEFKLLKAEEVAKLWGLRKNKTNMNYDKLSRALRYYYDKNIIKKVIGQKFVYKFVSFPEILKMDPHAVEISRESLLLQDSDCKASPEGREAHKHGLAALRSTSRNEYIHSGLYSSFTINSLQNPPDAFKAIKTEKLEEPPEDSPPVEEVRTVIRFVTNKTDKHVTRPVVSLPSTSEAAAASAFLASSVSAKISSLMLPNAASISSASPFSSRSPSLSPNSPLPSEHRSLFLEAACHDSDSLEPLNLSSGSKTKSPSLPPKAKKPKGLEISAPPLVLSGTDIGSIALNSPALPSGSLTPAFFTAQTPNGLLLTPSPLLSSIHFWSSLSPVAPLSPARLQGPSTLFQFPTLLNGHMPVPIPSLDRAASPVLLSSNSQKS
# How it was run: as §1
# FEV = target: T7, FEV (Homo sapiens, UniProt Q99581 1-238); details: protein: recombinant; tags: N-terminal GST; dsDNA, one strand shown
# T7 sequence: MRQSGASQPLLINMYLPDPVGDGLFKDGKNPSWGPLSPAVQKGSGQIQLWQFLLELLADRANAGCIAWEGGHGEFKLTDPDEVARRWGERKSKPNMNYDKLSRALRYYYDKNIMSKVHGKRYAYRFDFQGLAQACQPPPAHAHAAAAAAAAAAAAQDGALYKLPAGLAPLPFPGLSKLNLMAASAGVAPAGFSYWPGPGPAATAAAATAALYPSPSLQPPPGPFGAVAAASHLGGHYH
# How it was run: as §1
# ETV5 = ETV5 (Homo sapiens, UniProt P41161 1-510); details: protein: recombinant; tags: N-terminal GST; dsDNA, one strand shown
# Chain of ETV5 (P41161 whole entry): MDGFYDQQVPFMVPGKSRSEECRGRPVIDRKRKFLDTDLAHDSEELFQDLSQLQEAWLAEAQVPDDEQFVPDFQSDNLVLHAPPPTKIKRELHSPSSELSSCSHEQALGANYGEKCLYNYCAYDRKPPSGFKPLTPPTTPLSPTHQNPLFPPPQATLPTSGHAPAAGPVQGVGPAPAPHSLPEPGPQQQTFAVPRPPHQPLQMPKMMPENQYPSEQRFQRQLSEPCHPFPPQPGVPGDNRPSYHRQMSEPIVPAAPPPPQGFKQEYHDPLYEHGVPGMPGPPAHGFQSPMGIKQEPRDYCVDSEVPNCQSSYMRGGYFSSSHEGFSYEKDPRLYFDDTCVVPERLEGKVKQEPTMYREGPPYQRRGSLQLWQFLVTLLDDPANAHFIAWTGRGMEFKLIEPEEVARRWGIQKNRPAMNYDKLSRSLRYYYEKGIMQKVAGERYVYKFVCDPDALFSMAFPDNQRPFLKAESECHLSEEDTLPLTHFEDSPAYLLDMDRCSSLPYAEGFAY
# How it was run: as §1
# HSF1 = HSF1 (Homo sapiens, UniProt Q00613 1-529); details: protein: recombinant; tags: N-terminal GST; chain copies: 3; dsDNA, one strand shown
# Chain of HSF1 (Q00613 whole entry): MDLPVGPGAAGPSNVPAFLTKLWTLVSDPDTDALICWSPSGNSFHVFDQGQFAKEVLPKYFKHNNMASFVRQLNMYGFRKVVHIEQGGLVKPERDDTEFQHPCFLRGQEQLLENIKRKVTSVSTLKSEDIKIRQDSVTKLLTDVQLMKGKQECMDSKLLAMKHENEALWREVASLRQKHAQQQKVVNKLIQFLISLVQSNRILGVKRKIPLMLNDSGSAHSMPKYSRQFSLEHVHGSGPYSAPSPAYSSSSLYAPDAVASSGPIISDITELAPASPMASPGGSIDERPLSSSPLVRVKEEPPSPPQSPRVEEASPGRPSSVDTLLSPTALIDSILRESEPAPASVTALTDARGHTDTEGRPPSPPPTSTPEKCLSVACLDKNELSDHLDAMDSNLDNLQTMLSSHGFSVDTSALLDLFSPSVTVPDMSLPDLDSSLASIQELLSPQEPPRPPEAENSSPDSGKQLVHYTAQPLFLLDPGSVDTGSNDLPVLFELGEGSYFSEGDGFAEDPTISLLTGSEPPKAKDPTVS
# How it was run: as §1
# SPIC = target: T8, SPIC (Homo sapiens, UniProt Q8N5J4 1-248); details: protein: recombinant; tags: N-terminal GST; dsDNA, one strand shown
# T8 sequence: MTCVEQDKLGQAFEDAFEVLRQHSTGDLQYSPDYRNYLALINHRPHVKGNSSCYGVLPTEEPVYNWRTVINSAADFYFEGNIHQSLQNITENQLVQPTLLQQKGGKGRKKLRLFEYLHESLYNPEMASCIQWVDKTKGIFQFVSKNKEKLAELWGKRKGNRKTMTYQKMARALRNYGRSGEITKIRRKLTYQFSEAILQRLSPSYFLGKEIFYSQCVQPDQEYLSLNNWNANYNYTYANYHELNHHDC
# How it was run: as §1
# ELF4 = ELF4 (Homo sapiens, UniProt Q99607 1-663); details: protein: recombinant; tags: N-terminal GST; dsDNA, one strand shown
# Chain of ELF4 (Q99607 whole entry): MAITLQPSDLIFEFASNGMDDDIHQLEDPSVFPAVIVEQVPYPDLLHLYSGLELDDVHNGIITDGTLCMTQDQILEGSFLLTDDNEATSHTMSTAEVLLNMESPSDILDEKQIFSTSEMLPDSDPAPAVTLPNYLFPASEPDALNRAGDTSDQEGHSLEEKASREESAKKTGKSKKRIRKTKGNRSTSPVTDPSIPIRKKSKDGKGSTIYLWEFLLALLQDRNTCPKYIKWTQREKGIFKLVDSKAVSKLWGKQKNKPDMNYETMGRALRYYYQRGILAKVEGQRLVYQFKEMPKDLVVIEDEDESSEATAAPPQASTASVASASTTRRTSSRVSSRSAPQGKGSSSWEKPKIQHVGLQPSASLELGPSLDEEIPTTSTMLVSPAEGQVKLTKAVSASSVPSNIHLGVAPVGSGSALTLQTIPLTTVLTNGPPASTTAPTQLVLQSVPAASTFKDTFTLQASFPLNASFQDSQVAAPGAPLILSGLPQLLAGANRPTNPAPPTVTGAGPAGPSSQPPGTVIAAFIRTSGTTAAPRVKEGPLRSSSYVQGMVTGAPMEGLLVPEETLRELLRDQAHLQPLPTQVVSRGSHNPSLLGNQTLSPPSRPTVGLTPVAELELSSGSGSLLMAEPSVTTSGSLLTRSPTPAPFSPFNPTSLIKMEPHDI
# How it was run: as §1
# ELK4 = target: T9, ELK4 (Homo sapiens, UniProt P28324-2 1-405); details: protein: recombinant; tags: N-terminal GST; dsDNA, one strand shown
# T9 sequence: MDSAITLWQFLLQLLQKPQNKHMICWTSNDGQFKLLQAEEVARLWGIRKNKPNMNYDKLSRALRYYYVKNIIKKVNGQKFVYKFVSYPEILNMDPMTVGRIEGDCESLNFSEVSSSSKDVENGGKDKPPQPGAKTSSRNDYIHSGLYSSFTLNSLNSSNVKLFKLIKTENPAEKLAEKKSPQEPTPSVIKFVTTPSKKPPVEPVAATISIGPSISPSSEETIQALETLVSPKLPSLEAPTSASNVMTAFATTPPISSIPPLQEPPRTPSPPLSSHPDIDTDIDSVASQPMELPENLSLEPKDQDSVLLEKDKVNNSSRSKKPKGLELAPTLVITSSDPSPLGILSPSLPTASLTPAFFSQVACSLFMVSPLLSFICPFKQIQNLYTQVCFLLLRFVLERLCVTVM
# How it was run: as §1
# ETV2 = target: T10, ETV2 (Homo sapiens, UniProt O00321 1-342); details: protein: recombinant; tags: N-terminal GST; dsDNA, one strand shown
# T10 sequence: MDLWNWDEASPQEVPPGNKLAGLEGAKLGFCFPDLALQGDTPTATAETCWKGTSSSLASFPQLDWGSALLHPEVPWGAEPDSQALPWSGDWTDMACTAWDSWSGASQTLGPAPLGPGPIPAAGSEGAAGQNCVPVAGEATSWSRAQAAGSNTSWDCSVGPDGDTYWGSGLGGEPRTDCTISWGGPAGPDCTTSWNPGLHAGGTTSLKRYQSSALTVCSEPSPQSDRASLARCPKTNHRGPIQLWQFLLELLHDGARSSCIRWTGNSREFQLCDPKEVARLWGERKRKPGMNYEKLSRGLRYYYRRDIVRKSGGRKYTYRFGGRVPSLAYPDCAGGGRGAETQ
# How it was run: as §1
# ELF3 = target: T11, ELF3 (Homo sapiens, UniProt P78545 1-371); details: protein: recombinant; tags: N-terminal GST; dsDNA, one strand shown
# T11 sequence: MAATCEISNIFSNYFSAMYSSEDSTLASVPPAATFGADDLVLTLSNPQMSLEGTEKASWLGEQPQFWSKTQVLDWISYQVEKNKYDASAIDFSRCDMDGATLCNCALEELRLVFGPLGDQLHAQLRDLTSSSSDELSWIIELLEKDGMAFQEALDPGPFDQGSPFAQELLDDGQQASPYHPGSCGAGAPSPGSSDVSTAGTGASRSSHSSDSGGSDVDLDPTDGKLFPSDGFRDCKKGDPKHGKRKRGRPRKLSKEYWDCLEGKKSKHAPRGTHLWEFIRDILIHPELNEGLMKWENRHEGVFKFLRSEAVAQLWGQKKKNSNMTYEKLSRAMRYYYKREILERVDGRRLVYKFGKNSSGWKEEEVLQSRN
# How it was run: as §1
# CRX = CRX (Homo sapiens, UniProt O43186 1-299); details: protein: recombinant; tags: N-terminal GST; dsDNA, one strand shown
# Chain of CRX (O43186 whole entry): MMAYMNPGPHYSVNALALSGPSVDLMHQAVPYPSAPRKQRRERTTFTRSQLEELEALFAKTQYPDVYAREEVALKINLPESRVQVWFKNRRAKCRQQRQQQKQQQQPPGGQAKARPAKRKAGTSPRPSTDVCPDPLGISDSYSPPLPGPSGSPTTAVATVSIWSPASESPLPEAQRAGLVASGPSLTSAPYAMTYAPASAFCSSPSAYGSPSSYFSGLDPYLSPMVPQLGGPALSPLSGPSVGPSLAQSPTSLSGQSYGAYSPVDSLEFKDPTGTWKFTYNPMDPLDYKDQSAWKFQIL
# How it was run: as §1
# ETV1 = ETV1 (Homo sapiens, UniProt P50549 1-477); details: protein: recombinant; tags: N-terminal GST; dsDNA, one strand shown
# Chain of ETV1 (P50549 whole entry): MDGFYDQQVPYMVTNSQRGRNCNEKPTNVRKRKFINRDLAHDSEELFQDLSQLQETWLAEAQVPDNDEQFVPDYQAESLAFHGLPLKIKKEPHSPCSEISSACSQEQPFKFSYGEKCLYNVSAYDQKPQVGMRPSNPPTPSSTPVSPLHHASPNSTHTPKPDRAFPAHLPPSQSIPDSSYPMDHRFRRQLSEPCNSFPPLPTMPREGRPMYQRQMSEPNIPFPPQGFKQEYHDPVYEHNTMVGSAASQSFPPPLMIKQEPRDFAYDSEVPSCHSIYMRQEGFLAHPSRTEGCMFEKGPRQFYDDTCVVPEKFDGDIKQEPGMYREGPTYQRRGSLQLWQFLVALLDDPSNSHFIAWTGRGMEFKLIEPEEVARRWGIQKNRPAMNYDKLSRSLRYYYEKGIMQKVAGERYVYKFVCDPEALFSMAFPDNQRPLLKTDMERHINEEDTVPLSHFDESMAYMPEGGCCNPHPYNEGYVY
# How it was run: as §1
sequence,measurement,setting,value
CTCGTT,binding signal,FLI1,"1.18 fold enrichment (6-mer frequency, TF over GST control)"
same,binding signal,ELK1,"1.31 fold enrichment (6-mer frequency, TF over GST control)"
same,binding signal,GABPA,"1.26 fold enrichment (6-mer frequency, TF over GST control)"
same,binding signal,ERG,"1.25 fold enrichment (6-mer frequency, TF over GST control)"
same,binding signal,ELF1,"1.27 fold enrichment (6-mer frequency, TF over GST control)"
same,binding signal,EHF,"1.27 fold enrichment (6-mer frequency, TF over GST control)"
same,binding signal,SPI1,"1.35 fold enrichment (6-mer frequency, TF over GST control)"
same,binding signal,SPIB,"1.24 fold enrichment (6-mer frequency, TF over GST control)"
same,binding signal,ELK3,"1.15 fold enrichment (6-mer frequency, TF over GST control)"
same,binding signal,FEV,"1.22 fold enrichment (6-mer frequency, TF over GST control)"
same,binding signal,ETV5,"1.29 fold enrichment (6-mer frequency, TF over GST control)"
same,binding signal,HSF1,"1.24 fold enrichment (6-mer frequency, TF over GST control)"
same,binding signal,SPIC,"1.37 fold enrichment (6-mer frequency, TF over GST control)"
same,binding signal,ELF4,"1.28 fold enrichment (6-mer frequency, TF over GST control)"
same,binding signal,ELK4,"1.4 fold enrichment (6-mer frequency, TF over GST control)"
same,binding signal,ETV2,"1.36 fold enrichment (6-mer frequency, TF over GST control)"
same,binding signal,ELF3,"1.46 fold enrichment (6-mer frequency, TF over GST control)"
same,binding signal,CRX,"1.1 fold enrichment (6-mer frequency, TF over GST control)"
same,binding signal,ETV1,"1.22 fold enrichment (6-mer frequency, TF over GST control)"
